The record followed here is PubChem BioAssay (NCI).

Common to all, as to experiment: NCI-60 one-dose screen, 48 h (100 = growth as untreated, 0 = no growth, -100 = all killed)
Holding throughout (settings): 10 µM unless noted

Assay [1] has as its system NCI-H23 lung.
Assay [2] relates to NCI-H322M lung.
The test system of assay [3] is HOP-62 NSCLC.
For assay [4], the system named is NCI-H460 lung.
The subject of assay [5] is HOP-92 NSCLC.
Assay [6] concerns NCI-H522 lung.
For assay [7], the system named is A549/ATCC NSCLC.
Assay [8] deals with 786-0 renal.
For assay [9], the system named is COLO 205 colon.
Assay [10] deals with DU-145 prostate.
For assay [11], the system named is K-562 leukemia.
Assay [12] concerns MALME-3M melanoma.
Assay [13] has as its system MDA-MB-231 breast.
For assay [14], the system named is RXF 393 renal.
Assay [15] has as its system SF-268 CNS.
The subject of assay [16] is SF-295 CNS.
Assay [17] deals with SF-539 CNS.
Assay [18] relates to UACC-257 melanoma.
Assay [19] relates to M14 melanoma.
Assay [20] relates to NCI-H226 lung.

Compounds without any hit were thinned out: in the full panel of roughly 83,000, 20% have a hit.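 The test compound was applied at a single concentration to cells in 96-well plates for 48 hours, and percent growth was recorded.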 A number with no mark means an inactive call. Activity calls are given as the source filed them. How the source made its calls: active means growth percent below 10; inactive means the rest.

For `O=C1c2c(c3c4cc(F)ccc4oc3c3[nH]c4ccccc4c23)C(=O)N1O`, the growth in assay [1] was 23.4%; in [2], 57.7%; in assay [3], 24.2%; in assay [4], 5.01% (active); in assay [5], 48.8%; in assay [6] it was 30.5%. The growth in [7] is 54.2%; in assay [8], 47.6%; in assay [9], 57.7%; in [10] it was 31.8%; in assay [11], 26.1%; in [12], 28%. Also, the growth in assay [13] was 57.6%; in assay [14], 39.9%; in [15], 38.7%; in assay [16], 55.7%; in assay [17] it was 2.46% (active); in assay [18], 75.9%. The growth in [19] was 28.6%.
As for `C/C=C(/C)C(=O)O[C@@H]1CC(C)(C)CC2C34OC(=O)[C@@]21CC[C@@]3(C)[C@]1(C)CCC2C(C)(C)C(=O)CC[C@]2(C)C1C[C@@H]4O` (some centres undefined), the growth is 73.5% in assay [1]; 70.2% in assay [2]; 74.3% in [3]; 42.4% in [4]; 2.1% (active) in assay [5]; 72.1% in assay [6]. In addition, the growth is 63.1% in assay [7]; 74.7% in assay [8]; 56.1% in assay [9]; 77.9% in assay [10]; 28.8% in assay [11]; 85% in [12]. Moreover, the growth in assay [13] was 58.4%; in [14], 76%; in assay [15], 73.4%; in assay [16], 78.4%; in [17], 52.1%; in assay [18], 64.6%. The growth in [19] is 52.4%.
For the molecule `[2H]C([2H])([2H])Oc1ccc(/C=C/C(=O)/C=C(O)/C=C/c2ccc(OC([2H])([2H])[2H])c(OC([2H])([2H])[2H])c2)cc1OC([2H])([2H])[2H]`, the growth in assay [1] was 34.3%; in assay [2], 103%; in assay [3], 47.7%; in assay [4] it was 46.7%; in assay [5] it was 72.7%; in assay [6] it was 14.8%. Further, the growth in assay [7] was 32.4%; in [8], 48.9%; in [9] it was 30.4%; in assay [10] it was 59%; in [11] it was 17.6%; in [12] it was 79.2%. The growth was 72% in assay [13]; 59.4% in assay [14]; 67.2% in assay [15]; 39.5% in assay [16]; 65.8% in assay [17]; 84% in [18]. Moreover, the growth in [19] was 52.5%.
Turning to `Cc1ccc(Nc2cc(N)nc(N)n2)cc1`, the growth was 91.4% in [1]; 98.5% in assay [2]; 101% in assay [3]; 101% in [4]; 90% in assay [5]; 94.3% in assay [6]. The growth in [7] was 97.3%; in assay [8] it was 99.6%; in [9], 105%; in assay [10], 107%; in assay [11], 87.9%; in assay [12], 102%. Further, the growth in assay [13] is 108%; in assay [14] it was 114%; in assay [15] it was 93.4%; in [16] it was 103%; in assay [17] it was 112%; in assay [18], 110%. In assay [19], the growth is 104%.
With `COc1ccc(S(=O)(=O)Oc2ccc(-c3sc4cc(OS(=O)(=O)c5ccc(OC)cc5)ccc4c3C(=O)c3ccc(OCCN4CCCCC4)cc3)cc2)cc1`, the growth is 104% in assay [1]; 98.5% in [2]; 95.8% in assay [3]; 105% in assay [4]; 108% in assay [5]; 91.4% in assay [6]. Moreover, the growth in assay [7] is 88.2%; in [8], 93%; in assay [9] it was 109%; in assay [10], 107%; in assay [11], 103%; in assay [12] it was 92.3%. Besides, the growth in assay [13] was 108%; in [14] it was 110%; in assay [15], 102%; in assay [16] it was 93.2%; in assay [17], 95.2%; in assay [18], 93%. For the same molecule, the growth in assay [19] is 105%.
With `O=c1cc(-c2nccc3c2[nH]c2ccccc23)c2cc(Cl)ccc2o1`, the growth in assay [1] is 60.7%; in assay [2], 81.6%; in [3], 32.7%; in assay [4] it was 21.5%; in assay [5], 26.1%; in [6], 14.4%. The growth in [7] is 42.3%; in assay [8], 27.9%; in assay [9], 68.7%; in assay [10], 79.8%; in [11], 15.1%; in [12], 49.8%. The growth is 62.5% in assay [13]; 82.2% in [14]; 54.6% in assay [15]; 13.9% in assay [16]; 17.6% in assay [17]; 35.4% in assay [18]. For the same molecule, the growth in assay [19] is 17.3%.
As to `CNC(=O)c1cc(Oc2ccc3nc(NC(=O)Nc4ccc(F)cc4F)sc3c2)ccn1`, the growth is 47% in assay [1]; 62.2% in [2]; 60.7% in assay [3]; 63% in assay [4]; -13.7% (active) in [5]; 68.7% in [6]. The growth in assay [7] was 44.8%; in assay [8], 64%; in assay [9] it was 87.1%; in [10] it was 65.7%; in assay [11] it was 71.5%; in [12], 46.2%. The growth in assay [13] is 47.7%; in assay [14], 42.3%; in assay [15], 76.1%; in assay [16], 76.7%; in [17], 61.7%; in [18], 74.3%. Moreover, in assay [19], the growth is 69.1%.
As to `CCOC(=O)c1cc(C(=O)c2cc(OC)cc(OC)c2)n2ccccc12`, the growth in [1] was 67.3%; in assay [20] it was 73.5%; in assay [2] it was 86.3%; in assay [3], 30%; in assay [4] it was 15%; in [6], 40.9%. Also, the growth in assay [7] was 35.7%; in assay [8], 36.4%; in [10], 53.8%; in assay [11], 15.8%; in [12], 31.8%; in assay [13], 55.8%. Further, the growth in [14] is 49.6%; in [15], 46.8%; in [16], 26.1%; in [17] it was 44.8%; in [18] it was 43.9%; in [19], 3.55% (active).
As to `CCN1CCN(c2nc(NNC(=O)c3ccc(OC)cc3)nc(N3CCN(C(c4ccccc4)c4ccccc4)CC3)n2)CC1`, the growth was 53.3% in assay [1]; 84.1% in assay [2]; 83.6% in [3]; -6.88% (active) in [4]; 58.7% in assay [5]; 85.3% in assay [6]. Moreover, the growth in assay [7] is 64.4%; in assay [8], 22.9%; in assay [9], -8.98% (active); in assay [10], 72.2%; in assay [11] it was 14%; in assay [12], -63.7% (active). For the same molecule, the growth in [13] is 82.9%; in assay [14], 55.7%; in assay [15], 81.8%; in assay [16], 71.3%; in assay [17] it was 73.2%; in assay [18] it was 10.3%. In assay [19], the growth is -40.5% (active).
For `COc1cc(/C=C2\CN(S(=O)(=O)c3ccc(C)cc3)C/C(=C\c3cc(CN4CCCC4)c(O)c(OC)c3)C2=O)cc(CN2CCCC2)c1O`, the growth in assay [1] was -53.5% (active); in assay [2], 10.8%; in [3] it was 4.13% (active); in assay [4] it was -67.4% (active); in assay [5], -16.7% (active); in [6] it was -36.2% (active). Also, the growth was 21.2% in assay [7]; -74.7% (active) in assay [8]; -49.4% (active) in assay [9]; -12.5% (active) in [10]; 1.26% (active) in [11]; -81.5% (active) in assay [12]. For the same molecule, the growth was -20.3% (active) in assay [13]; -87.8% (active) in assay [14]; 1.82% (active) in assay [15]; -40.3% (active) in assay [16]; -55.6% (active) in [17]; 57.7% in assay [18]. In addition, the growth in [19] is -66.4% (active).
Regarding `COc1ccc(Cn2cc3c(c2)-c2oncc2CC3)cc1`, the growth in [20] is 86.9%; in assay [2], 89.6%; in assay [3], 58.8%; in assay [4] it was 39.9%; in assay [5], 70.1%; in assay [6] it was 71%. Moreover, the growth is 52.1% in [7]; 72.5% in [8]; 68.4% in [9]; 176% in assay [10]; 20.6% in [11]; 83.2% in assay [12]. For the same molecule, the growth in assay [13] was 70.5%; in [14], 75.8%; in [15], 136%; in assay [16] it was 58.6%; in assay [17], 48%; in assay [18], 85.9%. For the same molecule, the growth in [19] was 29.2%.
Regarding `Cc1ccc(C(=O)Nc2ccc(CN3CCN(C)CC3)c(C(F)(F)F)c2)cc1C#Cc1cnc(N)c2ccccc12`, the growth in assay [20] was 21.6%; in assay [2], 17%; in assay [3], 15%; in assay [4], -86.8% (active); in assay [6], -44.3% (active); in assay [7], -65.7% (active). For the same molecule, the growth in [8] was -77.4% (active); in assay [9], -66.3% (active); in [10], -89.3% (active); in [11], -23.5% (active); in [12] it was -59.9% (active); in assay [13], -63.4% (active). Further, the growth in [14] is -75.5% (active); in [15], 1.65% (active); in assay [16] it was -35.9% (active); in assay [17], -84.8% (active); in assay [18] it was -50.3% (active); in [19] it was -76.7% (active).
Turning to `O=C1c2ccccc2-c2c1c1ccncc1c(=O)n2CCCn1ccnc1`, the growth in [20] is 54.4%; in [2], 83.8%; in [3], 39.9%; in assay [4], 21.8%; in [5] it was 78.5%; in assay [6], 29.6%. The growth is 56.3% in assay [7]; 55.4% in assay [8]; 58.6% in assay [10]; 20.5% in assay [11]; 98% in assay [12]; 73.8% in assay [13]. Besides, the growth was 55.6% in [14]; 38.7% in assay [15]; 56.2% in assay [16]; 31.6% in assay [17]; 93.5% in assay [18]; 63.3% in assay [19].
